Our source for the PBM binding z-score values is the supplement of paper PMC6555819.

Holding throughout (experiment): PBM binding z-score (relative to random genomic background probes); higher = stronger binding; sequences stand for … in GC…GCGATTGACAGCGTAGAATGAAGG
Assay [1] relates to RARb homodimer (NR concentration 270 nM). An outline of the steps:
(§1)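 Binding z-scores take random background probes as their reference. They come from custom Agilent 4×180K protein-binding microarrays incubated 1 h with ligand-free nuclear receptor dimers, with antibodies against each partner (one per run) detecting binding. Scanned fluorescence was regression-normalized.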

The subject of assay [2] is RARg:RXRa (NR concentration 270 nM, RXRa partner concentration 90 nM). Summed up: as §1
Assay [3] relates to RARg homodimer (NR concentration 270 nM). Summed up:
as §1

Assay [4] relates to RXRa DBDmut IVT, anti-RXR (DBD mutation: RXRa K156A/R161A, NR concentration 90 nM). An outline of the steps:
as §1

Assay [5] has as its system RXRa homodimer (NR concentration 180 nM). An outline of the steps: as §1
The subject of assay [6] is THRa:RXRa (NR concentration 90 nM, RXRa partner concentration 90 nM). Summed up: as §1
In assay [7] the test system is THRa homodimer (NR concentration 90 nM). Summed up: as §1
The subject of assay [8] is VDR homodimer (NR concentration 270 nM). An outline of the steps: as §1

Take ATATGTAGGTTACTTCCGGGTCATTCAGGCTATG: the PBM binding z-score was determined as 3.02 in assay [1]; 3.9 in assay [2]; 2.02 in assay [3]; 1.23 in assay [4]; 3.02 in assay [5]; 3.91 in assay [6]. Also, the results for the PBM binding z-score in assay [7] and in assay [8] were 2.57 and 2.58, respectively.
On to CGAACTAGGTCAGAACAGGACAGTGCAGGATGAT, for which the PBM binding z-score in assay [1] was 2.14; in assay [2] it was 2.44; in assay [3], 3.46; in assay [4], 0.591; in assay [5], 1.26; in assay [6], 3.38. Moreover, the values for the PBM binding z-score in assay [7] and in assay [8] were 0.224 and 0.113, respectively.
On to ACTATTAGTTGACTTAGGGCGACCGATACGACGC, for which the PBM binding z-score in assay [1] was determined as 0.553; in assay [2], 0.564; in assay [3] it was 0.841; in assay [4] it was 1.02; in assay [5], 0.421; in assay [6] it was 1.12. For the same sequence, the PBM binding z-score in assay [7] is 0.262; in assay [8], 0.166.
Take CCGACTGGGGCATAAGGTTACCATAAGCCAGCCC: the PBM binding z-score in assay [1] was 1.69; in assay [2], 1.62; in assay [3], 1.17; in assay [4], -0.574; in assay [5] it was 1.13; in assay [6], 2.01. The PBM binding z-score is 1.13 in assay [7] and -0.0146 in assay [8].
Turning to CGTCGAAGGTCAGCAGGTCAGTGAAAGCGACGTG, the PBM binding z-score was determined as 4.94 in assay [1]; 6.48 in assay [2]; 6.93 in assay [3]; 1.34 in assay [4]; 5.06 in assay [5]; 2.88 in assay [6]. Besides, the results for the PBM binding z-score in assay [7] and in assay [8] were 0.495 and 1, respectively.
For the sequence TTACCAAGGTGAAGGCCGTTGATCCCTCTGTAGA, the PBM binding z-score was 0.648 in assay [1]; 0.161 in assay [2]; 0.236 in assay [3]; -0.411 in assay [4]; 0.286 in assay [5]; 1.57 in assay [6]. Besides, the PBM binding z-score in assay [7] is 0.252; in assay [8], -0.421.
For ATCTCCAGGTAAAGTTCAGTGAAAGATCGATAGA, the PBM binding z-score came to 2.77 in assay [1]; 2.26 in assay [2]; 2.51 in assay [3]; 1.38 in assay [4]; 1.52 in assay [5]; 1.73 in assay [6]. For the same sequence, the values for the PBM binding z-score in assay [7] and in assay [8] were 0.709 and 1.92, respectively.
